Assay results: the supplement of paper PMC9694430

Key:
Assay in all cases: thermal shift delta Tm vs DMSO control; higher = stronger stabilization (binding)
Settings in all cases: 12.5 µM; protein concentration 2 µM
LOC_OS01G01410-cb001 = tested on: LOC_OS01G01410-cb001
Summary of the method: (§1)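 Thermal shift values come from differential scanning fluorimetry on purified rice kinase domains made in E. coli, with melting temperatures obtained from Boltzmann fits. Samples of 19.5 μl held 2 μM kinase, 100 mM potassium phosphate pH 7.5, 150 mM NaCl, 10% glycerol, 5 × SYPRO Orange and compound in DMSO, and were heated from 25°C to 95°C at 0.05°C/s. Each shift is a triplicate mean relative to the DMSO-only protein sample.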

LOC_OS01G02750-cb003 = tested on: LOC_OS01G02750-cb003
Summary of the method: as §1

LOC_OS01G10900-cb004 = tested on: LOC_OS01G10900-cb004
Summary of the method: as §1

LOC_OS01G13800-cb001 = tested on: LOC_OS01G13800-cb001
Summary of the method: as §1

LOC_OS01G14860-cb001 = tested on: LOC_OS01G14860-cb001
Summary of the method: as §1

LOC_OS01G21960-cb002 = tested on: LOC_OS01G21960-cb002
Summary of the method: as §1

LOC_OS01G39600-cb002 = tested on: LOC_OS01G39600-cb002
Summary of the method: as §1

LOC_OS01G48390-cb002 = tested on: LOC_OS01G48390-cb002
Summary of the method: as §1

LOC_OS01G51400-cb002 = tested on: LOC_OS01G51400-cb002
Summary of the method: as §1

LOC_OS01G52050-cb004 = tested on: T1, LOC_OS01G52050-cb004
T1 sequence (whole entry): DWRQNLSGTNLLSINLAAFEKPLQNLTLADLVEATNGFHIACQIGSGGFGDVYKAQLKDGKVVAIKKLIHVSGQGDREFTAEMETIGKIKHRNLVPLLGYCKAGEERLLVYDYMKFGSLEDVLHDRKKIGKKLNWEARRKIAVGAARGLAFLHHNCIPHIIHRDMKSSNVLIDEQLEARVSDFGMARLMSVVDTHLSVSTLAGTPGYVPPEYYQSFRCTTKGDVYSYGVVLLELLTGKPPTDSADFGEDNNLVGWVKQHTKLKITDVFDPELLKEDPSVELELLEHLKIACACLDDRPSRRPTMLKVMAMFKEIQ
Summary of the method: as §1

LOC_OS01G57100-cb003 = tested on: LOC_OS01G57100-cb003
Summary of the method: as §1

LOC_OS01G60330-cb001 = tested on: LOC_OS01G60330-cb001
Summary of the method: as §1

LOC_OS01G60700-cb002 = tested on: LOC_OS01G60700-cb002
Summary of the method: as §1

LOC_OS01G63280-cb003 = tested on: LOC_OS01G63280-cb003
Summary of the method: as §1

LOC_OS01G67340-cb003 = tested on: LOC_OS01G67340-cb003
Summary of the method: as §1

LOC_OS01G70970-cb002 = tested on: LOC_OS01G70970-cb002
Summary of the method: as §1

LOC_OS02G07810-cb001 = tested on: LOC_OS02G07810-cb001
Summary of the method: as §1

LOC_OS02G08530-cb003 = tested on: LOC_OS02G08530-cb003
Summary of the method: as §1

LOC_OS02G14120-cb001 = tested on: LOC_OS02G14120-cb001
Summary of the method: as §1

LOC_OS02G17970-cb001 = tested on: LOC_OS02G17970-cb001
Summary of the method: as §1
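Further: purified Escherichia coli-expressed rice kinase domain construct.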

Row | SMILES | thermal shift delta Tm (LOC_OS01G01410-cb001) [°C] | thermal shift delta Tm (LOC_OS01G02750-cb003) [°C] | thermal shift delta Tm (LOC_OS01G10900-cb004) [°C] | thermal shift delta Tm (LOC_OS01G13800-cb001) [°C] | thermal shift delta Tm (LOC_OS01G14860-cb001) [°C] | thermal shift delta Tm (LOC_OS01G21960-cb002) [°C] | thermal shift delta Tm (LOC_OS01G39600-cb002) [°C] | thermal shift delta Tm (LOC_OS01G48390-cb002) [°C] | thermal shift delta Tm (LOC_OS01G51400-cb002) [°C] | thermal shift delta Tm (LOC_OS01G52050-cb004) [°C] | thermal shift delta Tm (LOC_OS01G57100-cb003) [°C] | thermal shift delta Tm (LOC_OS01G60330-cb001) [°C] | thermal shift delta Tm (LOC_OS01G60700-cb002) [°C] | thermal shift delta Tm (LOC_OS01G63280-cb003) [°C] | thermal shift delta Tm (LOC_OS01G67340-cb003) [°C] | thermal shift delta Tm (LOC_OS01G70970-cb002) [°C] | thermal shift delta Tm (LOC_OS02G07810-cb001) [°C] | thermal shift delta Tm (LOC_OS02G08530-cb003) [°C] | thermal shift delta Tm (LOC_OS02G14120-cb001) [°C] | thermal shift delta Tm (LOC_OS02G17970-cb001) [°C]
1 | C[C@@H](N)c1ccc(C(=O)Nc2ccnc3[nH]ccc23)cc1 | 0.24 | 1.16 | 0.32 | 0.63 | 1.44 | 1.78 | 0.74 | 0.45 | 0.27 | 1.35 | 0.44 | 1.35 | 0.79 | 0.61 | 0.47 | 0.39 | 0.79 | 0.76 | 4 | 1.28
2 | CSc1cccc(Nc2ncc3cc(-c4c(Cl)cccc4Cl)c(=O)n(C)c3n2)c1 | 0.57 | 0.56 | 1.7 | 0.31 | 0.06 | 0.55 | -0.21 | 0.12 | 0.18 | 0.18 | 1.54 | 0.88 | 0.94 | 0.6 | 0.72 | 0.3 | 0.11 | 0.12 | 0.99 | -0.06
3 | N#Cc1ccc2ncnc(NCCc3ccccc3)c2c1 [Senexin A] | 1.49 | 1.5 | 0.41 | 0.25 | 0.78 | 0.95 | 0.66 | 0.42 | 0.41 | 2.96 | -0.12 | 0.74 | -0.36 | 0.25 | 0.38 | 0.3 | -0.71 | 2.47 | 2.47 | 0.28
4 | COc1cccc(-c2cc(=O)c3ccccc3o2)c1N | 1.2 | 0.8 | -0.05 | 0.1 | 0.1 | -0.03 | 0.91 | -0.01 | 0.02 | 0.01 | -0.23 | 0.99 | 0.39 | -0.2 | -0.8 | 0.32 | 0.94 | 0.37 | -0.3 | -0.31
5 | Oc1cccc(-c2nc(N3CCOCC3)c3oc4ncccc4c3n2)c1 | 0.96 | 0.09 | 0.03 | 0.75 | 0.17 | 0.64 | 0.74 | 0.11 | 0.21 | 0.11 | 1.36 | 1.6 | 1.37 | 0.94 | 0.14 | 0.33 | 0.91 | 0.91 | 0.49 | 0.74
6 | Nc1nc(N)c2nc(-c3cccc(O)c3)c(-c3cccc(O)c3)nc2n1 | 0.47 | 0.72 | 1.95 | 0.77 | 1 | 1.07 | -0.28 | 0.4 | 0.49 | 1.16 | 2.01 | 3.89 | 1.27 | 0.44 | -0.24 | 0.19 | 1.52 | 0.91 | 1.95 | 1.03
